Compound activity: PubChem BioAssay, Broad Institute
BJeLR viab HTS = BJeLR cell viability loss, primary screen, luminescence, CellTiterGlo ATP; BJeLR fibroblasts viability, 48 h; HRASV12, hTERT and SV40 LT/ST transformed; viability loss activity score, % (no concentration beside the values); hit rate 0.64% among 30,000; AID 2275, 2010; in the data active = viability loss activity score above about 50%; inconclusive = no clear call, values can overlap the other calls; inactive = below about 35%;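 note: higher score means fewer live cells and less ATP luminescence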
A1 inhib = inducers of caspase activity in MEF A1-2A-BIM cells, primary screen, A1 inhibitor project, cell-based, CaspaseGlo luminescence; caspase-Glo luminescence, 3 h; percent of clofoctol signal, DMSO as zero; hit rate 0.51% among 21,000; caspase activation, % (test concentration not listed);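 active = most replicate scores above 10, or exactly half above 10 with mean activity above 10; inconclusive = mean activity below 10 while half the replicates exceed 10; inactive = most replicate scores below 10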;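 note: effector caspase 3 and 7 activity cleaving a DEVD luciferin substrate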
Numbers without * were called inactive; ? = inconclusive; nt = no result shown; ! = a repeat was not active. A selection: hits, their analogues and other compounds. The true share with any hit is near 0.9%.

SMILES	BJeLR viab HTS	A1 inhib
CC1(C)CC(=O)C=C(Sc2nc3cc(Cl)ccc3s2)C1	69.0*	0.1
O=C(CSc1nc2ccccc2c(=O)n1CCc1ccccc1)NCCc1ccccc1	1.2	-0.8
CCN1CCCC1CNC(=O)c1ccc2c(c1)sc1nc(-c3ccc(C)cc3)cn12 (configuration not stated)	94.6*	8.3
CC(C)Cc1ccc(C(C)c2nc3ccccc3n2C)cc1 (configuration not stated)	2.5	-0.9
CC(C)CSCC1OC(n2cnc3c(N)ncnc32)C(O)C1O (configuration not stated)	-2.3	0.0
Cn1c2ccccc2c2c3c(c4c5ccccc5n(CCC#N)c4c21)CNC3=O	21.0	28.0*
CCn1cc(C(=O)N(C)Cc2ccccc2)c2cc(OC)c(OC)cc2c1=O	0.7	nt
OC[C@H]1O[C@@H](n2cnc3c(NCc4ccco4)ncnc32)[C@H](O)[C@@H]1O	6.4	0.2
CCOC(=O)c1ccc(NC(=O)c2oc3c(c2C)-c2nn(Cc4ccc(C)cc4)cc2CC3)cc1	2.9	21.8*
C=CCSc1n[nH]c(=O)n1-c1ccc(Cl)cc1	-1.3	-0.5
Cc1ccc2c(Sc3ccc(Cl)cc3)c(C(=O)NCCN3CCOCC3)[nH]c2c1	-11.5	-0.4
O=C1Nc2ccccc2/C1=C\c1c(Cl)[nH]c2ccccc12	27.0	1.9
CCC(Cc1ccccc1)NC(=O)c1ccc2nc(-c3ccccc3NC(C)=O)c(=O)[nH]c2c1 (configuration not stated)	8.3	nt
O=C(NCc1cccnc1)/C(=C\c1cccc(Oc2ccccc2)c1)S(=O)(=O)c1ccccc1	96.1*	47.0*
CCCOc1ccc2nc(NC(=O)OC)[nH]c2c1	58.1*	2.4
CN(Cc1ccccc1)S(=O)(=O)c1ccc(C(=O)Nc2ccc(-c3nc4ccccc4[nH]3)cc2)cc1	?	21.8*
CCOC(=O)N1CCN(C(=O)CSc2nnc(Cc3cccn3C)n2-c2ccc(F)cc2)CC1	0.3	-0.7
COc1ccc(NC(=O)Nc2ccc3c(c2)C(=O)N([C@@H](C)CO)C[C@@H](C)[C@@H](CN(C)S(=O)(=O)c2ccc(C)cc2)O3)cc1	2.3	-0.3
CCN1CSC(=S)N(Cc2ccccc2)C1	53.6*	-0.8
OC(CN1CCNCC1)Cn1c2ccc(Br)cc2c2cc(Br)ccc21 (configuration not stated)	8.4	16.0*!
C[C@@H]1CN([C@@H](C)CO)C(=O)c2cc(NS(=O)(=O)c3ccc(F)cc3)ccc2O[C@H]1CN(C)S(=O)(=O)c1cccs1	2.3	1.4
Cc1ccc(SCc2cc(=O)[nH]c(Nc3nc(C)c4ccccc4n3)n2)cc1	-1.4	1.1
COc1cc2ncnc(Nc3cccc(Br)c3)c2cc1OC	2.4	3.4
O=C1c2ccccc2C(=O)N1C(CO)C(O)c1ccccc1 (configuration not stated)	3.7	-1.6
O=C(NCc1cccc2ccccc12)C12CC3CC(CC(C3)C1)C2	5.2	1.2
SMILES	BJeLR viab HTS	A1 inhib
C=CCOc1ccccc1OCC(O)CNC(C)C (configuration not stated)	56.3*	-1.1
CCOC(=O)c1c(C)c(C#N)c(/N=C/N(C)C)n1-c1ccc(Cl)cc1Cl	5.8	-0.3
Oc1cc(C2CCCCC2)cc(C2CCCCC2)c1	3.5	46.0*
O=C(O)CCNCc1c(Cl)cccc1Cl	1.0	0.4
CCCn1c(=S)[nH]c2cc(C(=O)NCc3ccccc3)ccc2c1=O	-1.6	-0.3
Cc1cc(C(=O)Nc2cccc3c2O[C@@H](CN(C)S(=O)(=O)c2ccccc2)[C@@H](C)CN([C@@H](C)CO)C3=O)n(C)n1	-1.4	nt
O=C(NC1CC1)c1ccc(Cl)cc1Cl	-0.2	-1.2
CC(C)N1CN=C(Nc2nc3ccccc3o2)NC1	0.3	-0.7
CC12CC3(C)CC(C)(C1)CC(CN=Cc1ccc(O)cc1)(C2)C3	3.4	12.8*
O=C1OC(c2ccccc2)C(O)(c2ccccc2)C12CCCCC2 (configuration not stated)	-0.2	nt
C=C1C(=O)O[C@H]2C1C[C@@H](OC(C)=O)[C@@]1(C)[C@@H](OC(C)=O)C[C@@H](OC(C)=O)C(=C)[C@H]21 (some centres not stated)	28.2	-0.7
CC1CCC2(C)C(C(=O)O)=CCCC2C1(C)CCC1=CC(O)OC1=O (configuration not stated)	6.5	-0.3
Cc1ccc(Nc2nc(Nc3ccc(C)cc3)nc(-n3sc(=S)nc3C)n2)cc1	-1.2	-0.3
COC(=O)c1ccc(CSc2ccc3nnc(-c4ccc(Cl)cc4)n3n2)o1	-6.7	0.0
CC(C)c1ccc2c(c1)CCC1[C@](C)(C(=O)O)CCC[C@]21C (some centres not stated)	1.7	0.2
CC(=O)O[C@H]1[C@H](Oc2ccccc2COC(=O)C2(O)C=CCCC2=O)O[C@H](CO)[C@@H](O)[C@@H]1O (some centres not stated)	-17.1	-0.3
O=C(CCn1c(SCc2cccc(F)c2)nc2ccccc2c1=O)NCCc1ccccc1	-2.4	19.4*
CC(C)Cn1c(CN(Cc2ccccc2)Cc2ccccc2)nc2c1c(=O)[nH]c(=O)n2C	0.8	0.7
COc1ccccc1CNC(=O)c1ccc2c(SCC(=O)O)c3c(nc2c1)CCCC3	-5.0	nt
O=C(Cn1c(=O)oc2cc(S(=O)(=O)NCc3ccccc3)ccc21)N1CCOCC1	7.8	0.9
Cc1ccnc(Nc2nc3ccccc3o2)n1	49.8*	nt
COc1cc([C@@H]2c3cc4c(cc3[C@@H](OC3OC5COC(C)OC5C(O)C3O)[C@H]3COC(=O)[C@H]23)OCO4)cc(OC)c1O (some centres not stated)	52.5*	1.4
CCOC(=O)c1cnc(S/C=C/C(=O)c2ccc(C)cc2)nc1N	90.1*	1.5
O=S(=O)(c1ccc(-c2csc(Nc3ccc(Br)cc3)n2)cc1)N1CCCCC1	9.2	14.7*
CC1CC[C@@]2(OC1)O[C@H]1CC3C4CC=C5C[C@@H](O[C@@H]6O[C@H](CO)[C@@H](O[C@@H]7O[C@@H](C)[C@H](O)[C@@H](O)[C@H]7O)[C@H](O)[C@H]6O[C@@H]6O[C@@H](C)[C@H](O)[C@@H](O)[C@H]6O)CC[C@]5(C)C4CC[C@]3(C)[C@@]1(O)[C@@H]2C (some centres not stated)	92.0*	-2.6
SMILES	BJeLR viab HTS	A1 inhib
O=C1Nc2ncccc2OC1c1ccccc1 (configuration not stated)	1.8	-0.9
CC1=CN2C(=N)/C(=C/c3cc(C)n(Cc4ccccc4)c3C)C(=O)N=C2S1	-5.6	0.7
COc1cc2c(c(OC)c1OC)-c1cc3c(cc1C[C@H]1C(=O)OC[C@@H]1C2)OCO3	41.9	1.0
COc1cc(OC)cc(-c2nc(N)c3c(C)c(-c4ccc(OC)c(OC)c4)sc3n2)c1	0.9	10.1*
COc1cccc2c1C(c1ccc3c(c1O)C(=O)CC(C)C3O)OC2=O (configuration not stated)	1.2	0.9
CSc1ccccc1NC(=O)CSc1nc2ccc(C)cc2[nH]1	-2.2	0.5
N#CCSc1nc2ccccc2c(=O)n1CCCC(=O)NCc1ccco1	-4.5	-0.7
